Bioassay records (PubChem BioAssay)
In the library only some 3.5% were active in any assay of this set; here they are far more common.
MITF inh: human MITF inhibition, primary screen. O75030. AlphaScreen MITF homodimerization, bead proximity signal. inhibition, % at 2.6 µM. hit rate 0.91% among 650,000. AID 1259374; in the data active = inhibition above about 50%;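 note: 0% = vehicle wells with protein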
GPR151 activ: activators of human GPR151; activation, % at 11.2 µM; PathHunter beta-arrestin GPR151 cells, luminescence; hit rate 1% among 650,000; in the data active = activation above about 4.9%;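 note: 0% = median of compound wells and 100% = cells with positive control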
TEAD-YAP inh: TEAD-YAP interaction inhibition; hit rate 1.4% among 640,000; AID 1259422; inhibition, % at 9.12 µM; HEK-TIYL cells, TEAD-Gal4/YAP UAS-luciferase luminescence; in the data active = inhibition above about 32%;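 note: 0% = median of test compound wells and 100% = reference inhibitor wells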
FBW7 act: human FBW7 E3 ligase activation, primary screen; Q969H0; AlphaScreen FBW7–phospho-cyclin E peptide binding, activator screen; normalized activity (activation), % at 26.1 µM; hit rate 0.13% among 650,000; in the data active = normalized activity above about 1.9%;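 note: purified mutant Fbw7 with reduced substrate affinity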
Target sequence (Q969H0 whole entry, looked up): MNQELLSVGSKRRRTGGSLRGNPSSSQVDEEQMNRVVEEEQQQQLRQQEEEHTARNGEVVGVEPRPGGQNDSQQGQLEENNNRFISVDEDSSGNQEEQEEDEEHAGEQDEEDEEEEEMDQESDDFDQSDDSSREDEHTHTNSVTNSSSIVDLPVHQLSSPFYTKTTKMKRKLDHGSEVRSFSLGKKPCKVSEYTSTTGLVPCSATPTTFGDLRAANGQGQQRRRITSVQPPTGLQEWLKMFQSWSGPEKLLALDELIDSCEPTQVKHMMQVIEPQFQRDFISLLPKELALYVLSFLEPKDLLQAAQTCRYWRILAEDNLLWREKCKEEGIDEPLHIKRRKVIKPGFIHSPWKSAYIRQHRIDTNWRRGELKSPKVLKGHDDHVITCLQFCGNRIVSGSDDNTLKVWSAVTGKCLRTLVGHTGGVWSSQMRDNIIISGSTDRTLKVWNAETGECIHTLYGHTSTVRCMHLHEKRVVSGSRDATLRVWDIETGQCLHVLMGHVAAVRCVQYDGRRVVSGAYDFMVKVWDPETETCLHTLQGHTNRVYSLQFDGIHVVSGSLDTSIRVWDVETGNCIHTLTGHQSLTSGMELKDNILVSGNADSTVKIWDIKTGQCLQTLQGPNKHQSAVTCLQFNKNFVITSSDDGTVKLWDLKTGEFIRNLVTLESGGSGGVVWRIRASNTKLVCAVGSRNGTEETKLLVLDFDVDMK
MITF confirm: confirmation of human MITF inhibitors. shares compounds with MITF inh. AlphaScreen MITF homodimerization, biotin/His-MITF beads. inhibition, % at 2.6 µM. hit rate 16% among 4,700;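 active = inhibition above a cutoff derived from the DMSO control wells, cut at about 28% in these data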;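 note: 0% = MITF dimer wells with DMSO only; inhibitors lower the bead chemiluminescence by keeping MITF from dimerizing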
AS interf DR: optically interferes with AlphaScreen signal in dose response. AlphaScreen optical interference counterscreen, cell-free. hit rate 6% among 480. IC50, µM. AID 1259373. shares compounds with MITF inh; call rule not given here
AS interf ctr: counter-screen: compounds optically interfering with AlphaScreen. shares compounds with MITF inh. LysRS AlphaScreen counterscreen, signal interference, triplicate. inhibition, % at 2.6 µM. hit rate 7.6% among 4,700;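 active = inhibition above a cutoff derived from the DMSO control wells, cut at about 30% in these data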
An asterisk follows results filed as active; nt = no result given.

SMILES	MITF inh	GPR151 activ	TEAD-YAP inh	FBW7 act	MITF confirm	AS interf ctr	others
COc1ccc(Cn2ccnc2SCC(=O)Nc2nc(C)cs2)cc1	-16	3	4	0	nt	nt
COc1ccccc1-c1nnc(SCC(=O)N2CCc3ccccc32)o1	62*	2	6	0	9	-9
COc1ccc(Nc2cc(-c3ccncc3)nc(-c3ccncc3)n2)cc1	0	-1	15	0	nt	nt
O=C1C(=O)N(CCc2ccccc2)c2ccc(Br)cc21	17	1	27	0	nt	nt
COc1cccc(CN2CCN(Cc3cccc(Cl)c3)CC2)c1OC	73*	1	8	0	4	15
COc1cccc(NC(=O)CN(C)CC(=O)Nc2ccc(-c3ccccc3)cc2)c1	-1	1	-7	0	nt	nt
FC(F)(F)c1ccccc1CN1CCN(C2CCCCC2)CC1	69*	-1	7	0	16	18
CCOc1cc(CN2CCN(Cc3ccc(CC)cc3)CC2)ccc1OC	59*	0	1	0	5	-9
COc1ccc(-c2nnc3sc(NC(=O)c4ccccc4C)nn23)cc1	-5	2	-2	0	nt	nt
COc1ccccc1NC(=O)c1cc(S(=O)(=O)NCc2ccc(F)cc2)ccc1F	-4	-2	-5	0	nt	nt
CCCOc1ccc(-c2nn(-c3ccccc3)cc2/C=c2\sc3nc(-c4ccncc4)nn3c2=O)cc1	15	-2	9	0	nt	nt
COc1ccc(OC)c(CN2CCN(Cc3ccccc3C(F)(F)F)CC2)c1	71*	-1	-1	0	9	-5
CC(C)NC(=O)NC(=O)CSc1nnc(N)s1	64*	0	-3	0	1	-3
Cc1ccc(CN2CCNC(=O)C2CC(=O)N2CCCN(Cc3cccs3)CC2)o1 (configuration not stated)	3	-1	9	0	nt	nt
O=C(O)c1cccc2c1C(=O)N(c1ccccc1)C2	72*	-2	-5	0	72*	13	AS interf DR=>6.3
CC1CCN(c2ncnc(N)c2[N+](=O)[O-])CC1	18	3	28	0	nt	nt
O=C1C2C(C(=O)N1CCO)C1C=CC2C12CC2 (configuration not stated)	6	-1	15	1	nt	nt
Nn1c(SCC(=O)NC(c2ccccc2)c2ccccc2)nnc1C1CC1	-19	-1	12	0	nt	nt
CN(C)c1cccc(C(=O)N2N=C(C(F)F)CC2(O)C(F)F)c1 (configuration not stated)	75*	-1	9	1	13	19
NC(C(=O)N1CCC(Nc2ccc3[nH]ncc3c2)CC1)c1ccc(Cl)cc1 (configuration not stated)	74*	-1	-4	0	13	24
COc1ccc(S(=O)(=O)N2CCN(Cc3cccc(Br)c3)CC2)cc1	52*	0	-21	0	7	14
O=C(CC(NCc1ccccn1)C(=O)O)Nc1ccc(Oc2ccccc2)cc1 (configuration not stated)	90*	2	2	0	95*	100*
O=C1CCCCC(=O)N(c2ccccc2)c2ccccc21	-9	-1	15	0	nt	nt
CCc1ccccc1OCCN1CCN(CC)CC1	77*	1	-4	0	12	13
Cc1nnc2ccc(SCC(=O)N3C[C@@H]4CCC[C@H]3C4)nn12	3	2	4	0	nt	nt
SMILES	MITF inh	GPR151 activ	TEAD-YAP inh	FBW7 act	MITF confirm	AS interf ctr	others
O=C(CNC1CCCCC1)Nc1ccc(C(=O)N2CCCCC2)cc1	53*	0	0	0	7	14
CCOc1ccc(CN2CCN(Cc3ccc(OC)cc3)CC2)cc1	58*	3	4	0	20	16
Cc1cc(C)n(C(=O)/C=C/c2ccco2)n1	78*	-1	4	0	67*	-8	AS interf DR=>6.5
CCC(CC)NC(=O)c1ccc(Cl)cc1[N+](=O)[O-]	74*	-1	5	0	1	9
CCOc1ccc(CN2CCN(Cc3ccc(OC)c(OC)c3OC)CC2)cc1	66*	-1	13	0	4	2
NS(=O)(=O)c1ccc(CCNC(=O)CNS(=O)(=O)c2cccs2)cc1	80*	-1	6	0	-5	5
OC1/C(=C/c2ccc3c(c2)OCO3)Oc2ccccc21 (configuration not stated)	53*	1	-2	0	-5	-4
CC1(C)C2CC=C(COCC(O)CNCc3cccnc3)C1C2 (configuration not stated)	62*	3	2	0	9	13
CC12CCC(C(=O)N(NC(=O)CCc3ccccc3)C1=O)C2(C)C (configuration not stated)	65*	3	12	0	-4	11
Clc1cccc(-n2ncc3c(NC4CC4)ncnc32)c1	-3	-1	-32	0	nt	nt
COc1ccc(CN2CCN(Cc3ccc(F)cc3)CC2)c(OC)c1	81*	0	0	0	8	20
CCOc1ccccc1NC(=O)C1CCCN(c2nc(-c3ccc(OC)cc3)no2)C1 (configuration not stated)	-1	-3	-1	0	nt	nt
O=C(CCS(=O)(=O)Cc1ccccc1)N1CCCc2ccccc21	20	-1	8	0	nt	nt
CCOc1cc(/C=C2\NC(=S)NC2=O)cc(Cl)c1O	12	0	4	0	nt	nt
CN1/C(=C/C(=O)C2CCC2)Sc2ccccc21	9	-4	-35	0	nt	nt
COc1ccc(CN2CCN(C(=O)c3ccccc3)CC2)c(OC)c1OC	25	0	-6	0	nt	nt
O=c1ccc2cc(S(=O)(=O)NCc3ccco3)ccc2o1	-41	1	-1	0	nt	nt
CC1=CC(C)C(COC(=O)CN2CCOCC2)C(C)C1 (configuration not stated)	15	0	-4	0	nt	nt
O=C(Nc1ccc(N2CCOCC2)cc1)c1ccc2nc(Nc3ccccn3)sc2c1	70*	3	-14	0	79*	-18	AS interf DR=>6.8
CC1=C(C(=O)O)N2C(=O)[C@@H](NC(=O)[C@H](N)c3ccccc3)[C@H]2SC1	6	3	5	0	nt	nt
O=C(CC(NCc1ccccn1)C(=O)O)Nc1ccc(F)cc1 (configuration not stated)	108*	2	-15	0	102*	100*
CCSc1ccc(-c2ccccn2)nn1	82*	-3	-38	0	76*	97*
CC1(C(=O)Nc2sc3c(c2C(N)=O)CCCCC3)CC1(Cl)Cl (configuration not stated)	-6	0	-11	0	nt	nt
